From PubChem BioAssay
UHRF1 binding – UHRF1 methyl-DNA binding inhibition; Q96T88; UHRF1 binding to methylated oligo, TR-FRET; inhibition, % at 4.4 µM; 370,000 compounds, 0.75% hits; AID 687016; in the data active = inhibition above about 21%;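 also: UHRF1 SRA domain binding a hemimethylated CpG hairpin DNA probe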
Target sequence (Q96T88 whole entry, looked up, the tested form may be a part): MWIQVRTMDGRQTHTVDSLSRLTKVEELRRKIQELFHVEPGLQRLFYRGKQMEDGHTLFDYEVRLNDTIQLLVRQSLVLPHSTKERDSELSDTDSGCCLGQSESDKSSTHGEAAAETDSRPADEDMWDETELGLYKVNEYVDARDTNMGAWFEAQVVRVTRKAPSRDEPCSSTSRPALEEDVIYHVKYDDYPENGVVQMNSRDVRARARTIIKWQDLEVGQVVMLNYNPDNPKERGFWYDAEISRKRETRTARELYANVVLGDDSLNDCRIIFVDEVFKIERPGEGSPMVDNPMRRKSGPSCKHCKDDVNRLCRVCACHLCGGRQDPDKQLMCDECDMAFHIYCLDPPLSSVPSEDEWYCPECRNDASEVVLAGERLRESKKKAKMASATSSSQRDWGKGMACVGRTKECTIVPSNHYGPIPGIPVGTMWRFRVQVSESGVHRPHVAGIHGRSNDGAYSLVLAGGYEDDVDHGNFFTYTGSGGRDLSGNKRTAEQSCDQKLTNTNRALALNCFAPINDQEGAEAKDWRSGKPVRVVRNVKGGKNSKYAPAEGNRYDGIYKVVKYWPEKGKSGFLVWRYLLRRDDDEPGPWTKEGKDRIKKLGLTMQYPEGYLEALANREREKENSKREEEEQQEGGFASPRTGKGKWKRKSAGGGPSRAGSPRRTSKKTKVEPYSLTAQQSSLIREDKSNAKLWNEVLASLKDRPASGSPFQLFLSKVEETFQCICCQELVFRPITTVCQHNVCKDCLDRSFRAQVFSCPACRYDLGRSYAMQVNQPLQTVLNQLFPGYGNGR
Rin1 Abl inh – blocks binding of human Rin1 to Abl. AID 588664. inhibition, % at 7.35 µM. 360,000 compounds, 0.4% hits. TR-FRET Rin1/Abl binding, biochemical; in the data active = inhibition above about 5%, passing the limit was not always enough
MBD2 inh – inhibitors of human MBD2 binding to methylated oligonucleotide. Q9UBB5. 370,000 compounds, 0.31% hits. TR-FRET. inhibition, % at 4.4 µM; in the data active = inhibition above about 13%
TCR CD3 inh – blocks the human TCR-CD3 interaction. TAMRA-labeled TCR probe fluorescence, biochemical. inhibition, % at 9.4 µM. 360,000 compounds, 0.37% hits. AID 651800; in the data active = inhibition above about 19%;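 also: recombinant mutant TCR 2C K166C tagged with TAMRA read by polarization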
LEDGF integ inh – blocks HIV-1 LEDGF/p75-dependent DNA integration. 370,000 compounds, 0.64% hits. inhibition, % at 3.7 µM. TR-FRET IN-LEDGF/p75 DNA integration, Eu/Cy5;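 active = inhibition above the screen-wide mean plus 3 SD, cut at about 13% in these data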;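 also: signal is the Cy5 over europium emission ratio at 671 and 618 nm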
IN multimer up – activates HIV-1 integrase multimerization in LEDGF counter-screen; TR-FRET HIV-1 integrase multimerization, biochemical; activation, % at 7.7 µM; AID 1053131; shares compounds with LEDGF integ inh; 2,000 compounds, 17% hits; in the data active = activation above about 8.9%
TR-FRET interf – TR-FRET optical interference, LEDGF/p75 integration counter-screen. inhibition, % at 7.7 µM. shares compounds with LEDGF integ inh. TR-FRET optical interference counterscreen, HIV-1 IN multimerization. 2,000 tested, under 10 active;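 active = inhibition above the mean over all tested compounds plus 3 SD, which no compound reached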
IN-LEDGF confirm – LEDGF/p75-dependent HIV-1 integration inhibition, confirmation. shares compounds with LEDGF integ inh. TR-FRET LEDGF/p75-dependent HIV-1 integration, biochemical. inhibition, % at 3.7 µM. 2,000 compounds, 36% hits; in the data active = inhibition above about 14%
Of the large screens only hits and unclear results are named; the others gave an inactive call (follow-up assays come after a bar, where shown). Sampled rows, rich in hits. Any-hit rate of the full collection: about 2%.

Cn1c(NC(=O)c2ccccc2)cc(=O)n(C)c1=O	none
O=C(CCl)N1N=C(c2ccco2)CC1c1ccco1 (stereo not drawn)	UHRF1 binding 33, LEDGF integ inh 49 | IN multimer up inactive | TR-FRET interf inactive | IN-LEDGF confirm inactive
CC1SC(=S)N(c2ccc(N(C)C)cc2)C1=O (stereo not drawn)	LEDGF integ inh 20.3 | IN multimer up inactive | TR-FRET interf inactive | IN-LEDGF confirm inactive
O=C(NNc1c([N+](=O)[O-])cc(C(F)(F)F)cc1[N+](=O)[O-])c1ccco1	none
COc1ccc(S(=O)(=O)N2CCOCC2)cc1NC(=O)CSc1n[nH]c(=O)n1C1CC1	LEDGF integ inh 70.6 | IN multimer up inactive | TR-FRET interf inactive | IN-LEDGF confirm inactive
Cc1c(-c2cccc(Cl)c2)nc2ccccc2c1C(=O)NC1CC1	LEDGF integ inh 21.0 | IN multimer up inactive | TR-FRET interf inactive | IN-LEDGF confirm inactive
COc1cccc(CC(=O)OCC(=O)NCCc2ccc(F)cc2)c1	none
O=C(COC(=O)c1sc2ccccc2c1Cl)NCC1CCCCC1	LEDGF integ inh 16.1 | IN multimer up inactive | TR-FRET interf inactive | IN-LEDGF confirm inactive
O=C(NCCCO)c1ccc(CSc2nc3ccccc3[nH]2)cc1	LEDGF integ inh 17 | IN multimer up inactive | TR-FRET interf inactive | IN-LEDGF confirm inactive
O=C(/C=C/c1ccccc1)Nc1scc(-c2ccccc2)c1C(=O)O	LEDGF integ inh 16 | IN multimer up inactive | TR-FRET interf inactive | IN-LEDGF confirm inactive
N#Cc1sc2nc3c(c(-c4ccco4)c2c1N)CCCC3	none
Cn1cccc1/C=C1\SC(=S)N(NC(=O)c2ccccc2O)C1=O	none
NS(=O)(=O)c1ccc(NC(=O)c2ccc3nccnc3c2)cc1	none
Cc1cc(C)c(S(=O)(=O)N2CCN(C(=O)C(C)Cn3cncn3)CC2)c(C)c1 (stereo not drawn)	none
Cc1cccc(/C=C(\C(=O)O)c2ccc(S(=O)(=O)N3CCCC3)s2)c1	none
COc1cc2c3nnc(-c4ccc(F)cc4)c-3cn(Cc3ccccc3)c2cc1OC	LEDGF integ inh 31 | IN multimer up inactive | TR-FRET interf inactive | IN-LEDGF confirm inactive
COc1cccc2cc(C(=O)C3=C(O)C(=O)N(CCN4CCOCC4)C3c3ccc(C(C)(C)C)cc3)oc12 (stereo not drawn)	none
CCOC(=O)NC1(NC2CCCCC2)Oc2ccccc2O1	LEDGF integ inh 22 | IN multimer up inactive | TR-FRET interf inactive | IN-LEDGF confirm inactive
CC(=O)c1ccc(NC(=S)Nc2ccc(N3CCOCC3)cc2)cc1	LEDGF integ inh 15 | IN multimer up inactive | TR-FRET interf inactive | IN-LEDGF confirm inactive
COC(=O)Cc1nnn2c1[C@@H](C)[C@@H](c1ccccc1Br)O[C@@H](C)C2	none (no result: Rin1 Abl inh)
CCC(C(=O)Nc1cnccn1)c1ccccc1 (stereo not drawn)	none
O=c1cc(-c2ccc(Br)cc2)[nH][nH]1	none
COc1cc(/C=N\NC(=O)Cn2nnc3ccccc32)cc(OC)c1OC	none
CN(C)c1ccc(NC(=O)C2C3C=CC(C3)C2C(=O)O)cc1 (stereo not drawn)	UHRF1 binding 21, TCR CD3 inh 33, LEDGF integ inh 50 | IN multimer up inactive | TR-FRET interf inactive | IN-LEDGF confirm inactive
c1ccc(-c2cccc(CNc3nc(-c4ccccn4)nnc3-c3ccccc3)c2)cc1	none (no result: Rin1 Abl inh, TCR CD3 inh)
O=C(N/N=C\c1c(O)ccc2ccccc12)c1ccc(S(=O)(=O)N2CCCCC2)cc1	LEDGF integ inh 41.0 | IN multimer up inactive | TR-FRET interf inactive | IN-LEDGF confirm inactive
CCCCCCCCN1C(=O)[C@@H](CC(=O)N2CCCCC2)C[C@@]2(C(=O)OC)C1=C[C@H](C1CCCC1)O[C@@H]2C	none (no result: Rin1 Abl inh)
COC(=O)[C@H]1[C@@H](O)[C@@]2(O)c3c(OC)cc(OC)cc3O[C@@]2(c2ccc(OC)cc2)[C@@H]1c1ccc(F)cc1	LEDGF integ inh 14.6 (no result: Rin1 Abl inh) | IN multimer up inactive | TR-FRET interf inactive | IN-LEDGF confirm inactive
C[n+]1c2cc(N)ccc2cc2ccc(N)cc21	LEDGF integ inh 40 | IN multimer up 20 | TR-FRET interf inactive | IN-LEDGF confirm 45
COc1ccccc1/C=C\C(=O)NCC(=O)N/N=C/c1ccc(O)cc1O	LEDGF integ inh 16 | IN multimer up inactive | TR-FRET interf inactive | IN-LEDGF confirm inactive
